{
  "source": "PubChem BioAssay AID720517",
  "about": "(National Center for Advancing Translational Sciences (NCATS), 2013)",
  "note": "Results filed as inconclusive are left out. Where a call stands in place of a potency, no number is given. Calls of active or inactive are those of the source. Calls come from the whole dose curve; as a rule, active = well fitted activation curve with a large enough effect; inconclusive = small, poorly fitted or top-dose-only effect; inactive = flat fitted curve, though single readings scatter.",
  "data": [
    {"test": "qHTS for Inhibitors of Cell Surface uPA Generation: FP59 Counterscreen for Cherry-picked Compounds", "conditions": "FP59 anthrax toxin cytotoxicity counterscreen, cells; series mostly up to 115 µM", "values": [
      {"compound": "CNS(=O)(=O)c1cc(-c2nnc(Nc3ccc(CC(N)=O)cc3)c3ccccc23)ccc1C", "Potency": "inactive"},
      {"compound": "CC(=O)c1cnc2nc(SCc3cccc(C)c3)nn2c1C", "Potency": "inactive"},
      {"compound": "CCCCNc1c(-c2ccc(-c3cccc(Cl)c3)cc2)nc2ccccn12", "Potency": "inactive"},
      {"compound": "COc1cc(NC(=O)CSc2nnc3ccc(-c4ccncc4)nn23)cc(OC)c1", "Potency": "inactive"},
      {"compound": "CCCn1c(N)c(C(=O)CSc2nnc(C3CC3)n2Cc2ccccc2)c(=O)[nH]c1=O", "Potency": "inactive"},
      {"compound": "O=C(COC(=O)Cn1cnc2ccccc21)NCc1ccc(F)cc1", "Potency": "inactive"},
      {"compound": "Cc1nc(NC(=O)COC(=O)CCc2ccccc2)c(Cl)cc1Cl", "Potency": "inactive"},
      {"compound": "COc1ccc(C)cc1NC(=O)CSCc1cc(=O)n2c(C)csc2n1", "Potency": "inactive"},
      {"compound": "OCCN(Cc1ccccc1)CC(O)COc1ccc2c(c1)OCO2", "note": "(centres undefined)", "Potency": "inactive"},
      {"compound": "Cc1cc(C)cc(S(=O)(=O)c2cn(C)c3cc(N4CCN(C)CC4)c(F)cc3c2=O)c1", "Potency": "inactive"},
      {"compound": "O=C(C[C@@H]1C/C=C\\C[C@H](Cc2ccc(F)cc2)C(=O)OC[C@H]2CCCN2C1=O)N[C@H](CO)Cc1ccccc1", "Potency": "inactive"},
      {"compound": "N#CCC(=O)N/N=C/c1ccc(OCC(=O)Nc2ccc(F)cc2)cc1", "Potency": "inactive"},
      {"compound": "O=C(Nc1cccc(-c2nn[nH]n2)c1)c1ccc(Cl)s1", "Potency": "inactive"},
      {"compound": "O=C(O)c1ccc(-c2ccc(/C=C3\\NC(=O)N(Cc4ccc(Cl)cc4)C3=O)o2)cc1", "Potency": "inactive"},
      {"compound": "Cn1cnc([N+](=O)[O-])c1Sc1ccc(Br)cc1", "Potency": "inactive"},
      {"compound": "CC1C2=C(CC(C)(C)CC2=O)NC2=C1C(=O)CC(C)(C)C2", "Potency": "inactive"},
      {"compound": "CCOC(=O)CC(=O)CSc1nc2c(C)c(C)ccc2cc1C", "Potency": "inactive"},
      {"compound": "COc1ccc(C(c2sc3nc(C)nn3c2O)N2CCC(C(N)=O)CC2)cc1OC", "note": "(centres undefined)", "Potency": "inactive"},
      {"compound": "CCCc1nc2c(=O)n(C)c(=O)[nH]c2n1CCC", "Potency": "inactive"},
      {"compound": "O=C(/C=C/c1ccc(O)c(O)c1)O[C@@H]1C[C@](O)(C(=O)O)C[C@@H](O)[C@H]1O", "Potency": "inactive"},
      {"compound": "CC1(C)CC2(CC(c3ccccc3)Oc3cc(O)ccc32)NC(=S)N1", "note": "(centres undefined)", "Potency": "inactive"},
      {"compound": "Cc1ccc(CC2CC(=O)N(c3cc(C)ccc3C)C2=O)cc1", "note": "(centres undefined)", "Potency": "inactive"},
      {"compound": "CCOc1cc(C(=O)OCC(=O)c2cc(C)n(CC3CCCO3)c2C)ccc1OCC(=O)N1CCOCC1", "note": "(centres undefined)", "Potency": "inactive"},
      {"compound": "CCOc1ccc(C2(C)CC(=O)N(C)C2=O)cc1", "note": "(centres undefined)", "Potency": "inactive"},
      {"compound": "Nc1ccc(S(=O)(=O)c2ccccc2)nc1", "Potency": "inactive"},
      {"compound": "COc1ccc(CCN=c2c([N+](=O)[O-])nn(-c3cccc(C)c3)n2O)cc1OC", "Potency": "inactive"},
      {"compound": "CCOC(=O)N1CCN(c2c(NCCCN3CCCCCC3)c(=O)c2=O)CC1", "Potency": "inactive"},
      {"compound": "CCOc1cc(S(=O)(=O)NC2CC(C)(C)NC(C)(C)C2)ccc1Cl", "Potency": "inactive"},
      {"compound": "COc1ccc(-c2cc(-c3ccccc3)nc3ncnn23)cc1", "Potency": "inactive"},
      {"compound": "COc1cccc(C2CC(c3ccc(C)cc3)n3ncnc3N2)c1", "note": "(centres undefined)", "Potency": "inactive"},
      {"compound": "CC1CCCC(NC(=O)CNC(=S)N(Cc2ccccc2)Cc2cccs2)C1C", "note": "(centres undefined)", "Potency": "inactive"},
      {"compound": "CCc1c(C)sc(NC(=S)N2CC(C)OC(C)C2)c1C(=O)OC", "note": "(centres undefined)", "Potency": "inactive"},
      {"compound": "Cc1cccc(C)c1NC(=O)c1c(O)c2ccccc2[nH]c1=O", "Potency": "inactive"},
      {"compound": "CCOC(=O)C1CCN(C(=O)COC(=O)c2c(C)c(CC)nc3ccccc23)CC1", "Potency": "inactive"},
      {"compound": "CC1CS(=O)(=O)CCN1N=Cc1ccc([N+](=O)[O-])o1", "note": "(centres undefined)", "Potency": "inactive"},
      {"compound": "CC1Cc2nc(SCC(=O)N3CCCC3)n(C)c(=O)c2S1", "note": "(centres undefined)", "Potency": "inactive"},
      {"compound": "Cc1nn2c(=O)cc(CSc3nc4ccccc4[nH]3)nc2s1", "Potency": "inactive"},
      {"compound": "CC(=O)[C@@]1(O)[C@H](C)CC2C3CC=C4CC(OP(=O)(O)O)CC[C@]4(C)C3CC[C@@]21C", "note": "(some centres undefined)", "Potency": "inactive"},
      {"compound": "Cc1ccc(NC(=O)CSc2nncn2N)cc1C", "Potency": "inactive"}
    ]}
  ]
}
